From PubChem
MgrA-DNA mod = alters Staphylococcus aureus MgrA binding to DNA. inhibition, % (test concentration not listed). fluorescence polarization. hit rate 0.13% among 84,000; in the data active means inhibition above about 30%, passing the limit was not always enough;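 further: higher means less MgrA bound to DNA so lower polarization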
Of the large screens only hits and unclear results are named; the others gave an inactive call. This is one part of a sample in which hits are shown more often than they occur.

Nc1ccc(C(O)C(O)CO)cc1 (stereo not given)	none
C=CCN1CCN(C(=O)c2ccccc2C)CC1	none
Cc1nc2ccccn2c1-c1ccnn1C(=O)c1ccno1	MgrA-DNA mod 41.1
COC(=O)c1cccc2c1C(=O)c1ccccc1-2	none
Nc1cccc2c1C(=O)c1ccccc1-2	MgrA-DNA mod 53.1
CCOC(=O)c1cnn(C(=O)c2c(C)nc3ccccn23)c1N	none
N#C/C(=C\c1cn(Cc2ccc(C#N)cc2)c2ccccc12)C(=O)NCc1ccco1	none
Cc1cc(N2CCCC2=O)c(NC(=O)C2CCCCC2)cc1NC(=O)C1CCCCC1	none
NC(=O)COC(=O)c1ccc(Cl)c(N)c1	none
COc1cccc(N2C(=O)/C(=C/C=C/c3ccco3)C(=O)NC2=S)c1	MgrA-DNA mod 86.5
Cc1cc(C)c(C(=O)NCCN2CCCCC2)c(C)c1	none
O=C(CN1CCc2ccccc2C1)NCc1ccc(F)cc1	none
Nc1cc[n+](CC(O)CO)cc1 (stereo not given)	MgrA-DNA mod 56.3
COc1cccc(/C=C2\C(=O)NC(=O)N(c3cccc(OC)c3)C2=O)c1	none
O=C1c2ccccc2C(=O)c2c1cccc2-c1cccc2c1C(=O)c1ccccc1C2=O	none
COc1ccc(-c2c(C#N)c(SCC(=O)OC(C)C)nc(C)c2C(=O)Nc2ccccc2)cc1	none
O=C1NC(=O)N(C2CCCCC2)C(=O)/C1=C\C=C\c1ccco1	none
Cc1ccc(S(=O)(=O)NCCc2nnc(SCc3ccccc3)n2C)cc1	none
O=C(Nc1ccccc1Br)c1ccc2c(c1)N(Cc1ccc(F)cc1)C(=O)CS2=O (stereo not given)	none
Cc1nc2ccccn2c1-c1ccnn1C(=O)c1ccc(Cl)cc1	none
